Rows were chosen to be rich in hits. Some 8.9% of all compounds tested hit in one or more screens of this group.
D3 antag – D3 dopamine receptor (human) antagonism; P35462; D3R cells, DiscoveRx beta-arrestin luminescence, antagonist mode; active compounds read low; max response, negative = inhibition, %; hit rate 2.5% among 360,000; in the data active = max response below about -50%; inconclusive = no clear call, values can overlap the other calls; also: % is scaled to controls: 0 for no effect and ±100 for the full control effect
Target sequence (P35462 whole entry, looked up): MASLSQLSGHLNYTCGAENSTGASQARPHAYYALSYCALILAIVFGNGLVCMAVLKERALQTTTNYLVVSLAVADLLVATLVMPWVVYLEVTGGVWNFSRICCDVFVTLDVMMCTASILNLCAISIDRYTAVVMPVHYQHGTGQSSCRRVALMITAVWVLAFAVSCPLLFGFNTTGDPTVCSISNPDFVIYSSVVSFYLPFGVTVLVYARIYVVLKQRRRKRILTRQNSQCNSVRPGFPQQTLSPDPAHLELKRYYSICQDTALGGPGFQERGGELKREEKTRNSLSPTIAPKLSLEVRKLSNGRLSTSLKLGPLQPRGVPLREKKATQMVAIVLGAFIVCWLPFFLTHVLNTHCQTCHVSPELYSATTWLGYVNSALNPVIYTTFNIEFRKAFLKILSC
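Cells plated overnight at 1500 cells/well, then exposed to library compounds with dopamine controls for 90 minutes at 37 degrees C. DiscoveRx reagent added for 30–60 minutes at room temperature; luminescence read, quantitative HTS format.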
KB-3-1 cytotox – KB-3-1 parental cell cytotoxicity; KB-3-1 viability, CellTiter-Glo ATP luminescence, 72 h; Potency, µM (highest dose often 46.1 µM), most hits filed as cytotoxic; hit rate 1.4% among 400,000; also: potency is read from the fitted curve at half-maximal effect; % is scaled to controls: 0 for no effect and ±100 for the full control effect; nearly all actives have a fitted effect of over 60% in size
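Luminescent ATP read-out (CellTiter-Glo) measures survival of drug-naive KB-3-1 cells after 72 h compound exposure at 37 °C. Titration series was screened from lowest to highest concentration, with DMSO vehicle plates as background controls.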
SW480 rerep – induces DNA re-replication in SW480 colon adenocarcinoma cells; hit rate 1.8% among 340,000; AID 624297; SW480 DNA re-replication, Hoechst DNA content imaging, 48 h; Potency, µM (series often up to 46.1 µM), without a hit: top-dose re-replication activation, actives largely listed as activators; also: potency is read from the fitted curve at half-maximal effect; % of control where 0% means no effect; nearly all actives have a fitted effect of over 55% in size
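DNA re-replication was detected as more nuclei of elevated Hoechst intensity after 48 hr exposure to compound (23 nL pinned per well of 250 cells).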
MCF10A rereplic – DNA re-replication induction in MCF 10a cells; hit rate 2.9% among 350,000; Potency, µM (titrated, usually from 46.1 µM), for inactives: top-dose activity, positive = re-replication, hits mostly activators; MCF 10A DNA re-replication, Hoechst nuclear intensity, 48 h; also: potency is read from the fitted curve at half-maximal effect; % of control where 0% means no effect; nearly all actives have a fitted effect of over 50% in size
DRD3 agonist – activates the human D3 dopamine receptor; P35462; D3R DiscoveRx beta-arrestin cells, luminescence, 90 min; max activation, %; hit rate 0.58% among 410,000; in the data active = max activation above about 30%; also: 0% is about no effect
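Cells at 1500/well, incubated overnight, then treated with pinned compounds (dopamine as control) for 90 min at 37 degrees C. DiscoveRx reagent added for 30 - 60 minutes at room temperature; luminescence read.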
KB-V1 cytotox – kills drug-selected multidrug resistant KB-V1 cells; KB-V1 MDR cells viability, CellTiter-Glo, 72 h; Potency, µM (doses to about 46.1 µM), actives largely listed as cytotoxic; hit rate 3.4% among 400,000; AID 1347076; also: potency is read from the fitted curve at half-maximal effect; % is scaled to controls: 0 for no effect and ±100 for the full control effect; nearly all actives have a fitted effect of over 60% in size
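KB-V1 cells (P-gp-expressing MDR subline of KB-3-1) in phenol-red-free DMEM with 10% FBS were exposed to library compounds over a concentration series for 72 h at 37 degrees C. Viability read by CellTiter-Glo luminescence; concentration-effect curves fitted after normalization.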
Numbers without * were called inactive; i = inactive; u = inconclusive; x = not tested or not shown; ! = a repeat was not active; [ ] = dose if it differs, or a comment. Unless noted, calls follow the shape of the dose curve; as a rule, active = well fitted curve in the direction sought with a large enough effect; inconclusive = small, poorly fitted or top-dose-only effect, or another doubt; inactive = no such curve, though single readings can be large; an effect the other way counts as inactive or inconclusive.

SMILES	D3 antag	KB-3-1 cytotox	SW480 rerep	MCF10A rereplic	DRD3 agonist	KB-V1 cytotox
COc1ccc(CCNC(=O)CSc2nnnn2C)cc1OC	9.6	i	2.0%	1.1%	1.2	i
COc1ccc2[nH]cc(S(=O)(=O)c3ccc(C)c(C)c3)c(=O)c2c1	x	i	x	x	4.6	i
CSc1ccc(CCNC(=O)c2ccc3c(c2)nc2n3CCC(C)C2)cc1 (stereo not drawn)	x	x	x	x	-16.4	x
CC(C)Oc1ccc(CNC(=O)c2ccc3c(c2)nc2n3CCCCC2)cc1	x	i	x	x	-18.6	i
COc1ccccc1-c1nnc(NC(=O)c2ccc(S(=O)(=O)N3CCOCC3)cc2)o1	-18.3	u	u	u	-9.2	u
COc1ccc2nc3cccc(OC)c3nc2c1	8.2	i	u	1.3µM*	1.9	i
Cn1c(=O)c2c(nc(NCc3ccc4c(c3)OCO4)n2Cc2ccc(F)cc2)n(C)c1=O	42.1	u	u	u	1.6	u
Cc1ccc(S(=O)(=O)c2cc3cc(Br)ccc3oc2=O)cc1	1.3	20.6µM*	-7.4%	u	4.4	18.4µM*
COc1ccc([C@H]2C[C@@H](O)[C@H](n3cc(COC(=O)c4ccccc4)nn3)CN2C(=O)c2cccs2)cc1	-10.4	i	x	x	-1.2	i
CCOC(=O)c1[nH]c(C)c(CCC(=O)N2CCN(c3cccc(C)c3C)CC2)c1C	x	u	x	x	7.6	i
CCC(c1nnc(SCC(=O)NCCc2ccc(OC)c(OC)c2)n1Cc1ccccc1)N(C)C (stereo not drawn)	-0.3	i	-5.3%	0.651µM*	4.4	i
Cc1cccc(C2=NN(c3ccc(Br)cc3)[C@@H](C(=O)N3CCOC3=O)[C@@H]2c2ccccc2)c1	0.0	i	u	1.46µM*	-3.8	i
Oc1cccc2ccc(/C=C/c3ccccc3Br)nc12	-113.8*	u	6.51µM*	u	-39.6	u
O=C(CN1C(=O)c2ccccc2Sc2ccc(C(=O)N3CCOCC3)cc21)Nc1ccc(Cl)cc1F	x	x	x	x	4.8	x
COc1ccc(CCNC(=O)c2cc(S(=O)(=O)N3CCOCC3)ccc2N2CCCC2)cc1OC	0.0	i	-2.5%	-0.9%	-2.1	i
Cc1[nH]c2ccccc2c(=O)c1CN(C)Cc1ccccc1	-63.1*	i	1.3%	9.8%	-3.1	i
O=C(NCCc1ccc(Cl)cc1)c1nnc(Cc2ccc(Cl)cc2Cl)o1	x	i	x	x	3.4	i
Cc1c(-c2ccc(Br)cc2)nc2ccccn12	-17.8	i	-3.6%	u	-18.3	20.6µM*
Cc1cc(C)c(Nc2nn3c(=O)c4cc5c(cc4nc3s2)OCO5)c(C)c1	x	i	x	x	4.6	i
CCn1c(=O)c2cc(S(=O)(=O)NCc3ccccc3)ccc2n(CC)c1=O	-7.0	i	-0.7%	12.7%	-5.2	14.6µM*
Cc1ccn2c(=O)cc(COc3ccc(NC(=O)C(C)(C)C)cc3)nc2c1	x	i	x	x	-1.5	i
COc1nc(OC)nc(N2CCC(C(=O)NCC3CCCCC3)CC2)n1	-8.8	i	-15.4%	1.3%	24.6	18.4µM*
CCCCC(CC)CN=C(N)NC(N)=NCCCCCCN=C(N)NC(N)=NCC(CC)CCCC (stereo not drawn)	0.0	u	u	11.9µM*	-27.7	u
COC(C(=O)C(O)C(C)O)C1Cc2cc3cc(OC4CC(OC5CC(O)C(O)C(C)O5)C(O)C(C)O4)c(C)c(O)c3c(O)c2C(=O)C1OC1CC(OC2CC(OC3CC(C)(O)C(O)C(C)O3)C(O)C(C)O2)C(O)C(C)O1 (stereo not drawn)	x	0.0052µM*	-23.2%	u	x	i
COc1ccc(NC(=O)/C(Cl)=C(/Cl)S(=O)Cc2ccccc2Cl)cn1 (stereo not drawn)	-96.1*	18.4µM*	u	1.03µM*	-18.3	u
SMILES	D3 antag	KB-3-1 cytotox	SW480 rerep	MCF10A rereplic	DRD3 agonist	KB-V1 cytotox
O=C(Nc1cccc(Cl)c1)c1cccc(Oc2ccc([N+](=O)[O-])cc2Cl)c1	0.8	i	4.11µM*	u	-1.2	u
CC(Sc1ccccc1F)C(=O)Nc1ccc2c(c1)OCCO2 (stereo not drawn)	20.8	x	0.3%	-7.1%	-2.4	x
CC(=O)Oc1ccc(C2(c3ccc(OC(C)=O)cc3)Oc3ccccc3NC2=O)cc1	x	x	x	x	11.3	x
COCCCNC(=O)CSc1nc2sc(C(=O)OC)c(C)c2c(=O)n1N	0.9	i	11.7%[1.84 µM]	-2.7%	-8.2	i
O=C(CC(SCCO)c1ccc([N+](=O)[O-])cc1)c1ccco1 (stereo not drawn)	u	20.6µM*	25.9%	16.4%	-6.4	i
CCc1ccc(NC(=O)Cn2ncc3c(C)n(Cc4cccc(Cl)c4)c(C)c3c2=O)cc1	x	i	x	x	1.0	i
COc1ccccc1N1CCN(C(=O)c2ccc(Cl)c(S(=O)(=O)NCc3ccco3)c2)CC1	4.2	7.08µM*	u	u	0.3	12.6µM*
Cc1ccc(S(=O)(=O)c2c(COC(=O)c3ccccc3Cl)c(-c3ccccc3)nn2C)cc1	21.6	i	21.4%	u	3.3	u
CN(C)CCOC(=O)COc1ccc(Cl)cc1	-9.0	i	-38.1%	-27.2%	45.0*!	i
CC1(C)O[C@H]2[C@@H](O1)[C@@H](C(=O)Nc1ccc(F)c(F)c1)O[C@@H]1OC(C)(C)O[C@@H]12	x	x	x	x	-0.4	x
Cc1[nH]c2ccccc2c1C(=O)C(=O)NC1CC(=O)N(c2cccc(F)c2)C1 (stereo not drawn)	x	x	x	x	4.2	x
COc1ccccc1N1CCN(CC(O)COc2ccc3c(c2)OCO3)CC1 (stereo not drawn)	-103.3*	i	-3.6%	-2.5%	-13.5	i
CC(C)(C)c1ccc(C(=O)NNC(=O)c2cccc(Br)c2)cc1	5.2	i	u	11.6µM*	1.9	i
CC(C)(C)OC(=O)C[C@@H]1C/C=C\C[C@@H](CC(=O)N[C@H](CO)Cc2ccccc2)C(=O)N2CCC[C@H]2COC1=O	10.0	i	7.1%	21.2%	0.0	i
CCc1ccc(CNC(=O)C(CC)n2ccc3cc(S(=O)(=O)N4CCCCC4)ccc32)cc1 (stereo not drawn)	x	i	x	x	5.8	i
COc1cccc(-c2cnc3c(NC=O)cc(-c4cc(OC)c(OC)c(OC)c4)cn23)c1	62.5	i	x	x	1.3	u
Cc1nn(Cc2c(Cl)cccc2Cl)c(C)c1NC(=O)c1sc2ccccc2c1Cl	10.9	i	u	10µM*	6.4	i
COc1cccc(CC2(CO)CCCN(Cc3ccccc3Cl)C2)c1 (stereo not drawn)	-22.4	i	-10.0%	4.61µM*	-16.7	u
O=C(NN1C(=O)/C(=C\c2cccnc2)SC1=S)C(c1ccccc1)c1ccccc1	0.0	i	-4.1%	14.6µM*	4.0	i
O=C(NC(=S)N1CCN(Cc2ccc3c(c2)OCO3)CC1)c1ccc(Cl)cc1	u	i	2.3%	u	-9.4	i
OC(c1ccccc1)(c1ccccc1)C1CCN(CCCOc2ccccc2Cl)CC1	-79.7*	u	x	x	-14.8	u
CCCNc1nc(C)nc2c1cnn2CCc1ccccc1	17.9	i	-3.9%	-5.5%	2.8	i
Cc1cc(/C=C/c2c(C)cnc3ccccc23)ccc1N(C)C	x	u	x	x	x	16.4µM*
O=C(NCc1ccc2c(c1)OCO2)c1ccc(Cl)c(S(=O)(=O)NCc2ccccc2)c1	4.2	i	-1.1%	u	-6.5	23.1µM*
Cc1cccc(Cc2c(C)nc3c(-c4ccccc4)c(C)[nH]n3c2=O)c1	x	10.3µM*	x	x	-14.8	i

Screening results deposited in PubChem BioAssay by National Center for Advancing Translational Sciences (NCATS).
